In PubChem BioAssay AID1159580 (chemical genetic matrix, 2015):
Values joined by “and” are separate entries in the source; they are usually repeats but may differ in a detail not shown here. Equal entries are not always repeated. In all, about 5,500 compounds went through this assay and about 2,000 (36%) were called active. Not shown: some 18% with an inconclusive outcome. Rule as the data show it: active = normalized growth mostly below about 0.91 (no sharp cut-off); inconclusive = no clear call, values can overlap the other calls; inactive = mostly above about 0.92. This is one part of the list.

Assay: chemical genetic growth profiling, strain panel (AID 1159580);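 also: tested at 20 µM; growth read once vehicle control cultures reached saturation at 30 °C; 1 = growth at the plate median or of vehicle wells; lower values mean less growth of the strain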
Conditions: S. cerevisiae deletion strains, growth OD

Measured: normalized growth

CN1CCOC(c2ccccc2)c2ccccc2C1 (configuration not stated)
inactive: locus YAL013W, strain DEP1, stronger effect = lower value 1.01 | locus YAL021C, strain ccr4, stronger effect = lower value 0.949 | locus YAL026C, strain drs2, stronger effect = lower value 0.969 | locus YAL030W, strain snc1, stronger effect = lower value 0.976 | locus YBL061C, strain skt5, stronger effect = lower value 0.979 | locus YBR009C, strain hhf1, stronger effect = lower value 0.984 | locus YBR021W, strain FUR4, stronger effect = lower value 1.07 | locus YBR023C, strain chs3, stronger effect = lower value 0.974 | locus YBR171W, strain sec66, stronger effect = lower value 0.976 | locus YBR229C, strain ROT2, stronger effect = lower value 1 | locus YBR231C, strain swc5, stronger effect = lower value 0.977 | locus YBR279W, strain paf1, stronger effect = lower value 0.975 | locus YCL011C, strain gbp2, stronger effect = lower value 0.966 | locus YCL016C, strain dcc1, stronger effect = lower value 1 | locus YCL029C, strain bik1, stronger effect = lower value 1.04 | locus YCL061C, strain MRC1, stronger effect = lower value 0.979 | locus YCL069W, strain vba3, stronger effect = lower value 0.984 | locus YCR088W, strain abp1, stronger effect = lower value 0.973 | locus YDL005C, strain med2, stronger effect = lower value 0.979 | locus YDL035C, strain GPR1, stronger effect = lower value 1 | locus YDL040C, strain nat1, stronger effect = lower value 0.967 | locus YDL074C, strain BRE1, stronger effect = lower value 1.05 | locus YDL101C, strain DUN1, stronger effect = lower value 1.02 | locus YDL134C, strain PPH21, stronger effect = lower value 1 | locus YDL185W, strain tfp1, stronger effect = lower value 1.02 | locus YDL192W, strain arf1, stronger effect = lower value 1.02 | locus YDR001C, strain nth1, stronger effect = lower value 0.974 | locus YDR069C, strain doa4, stronger effect = lower value 0.91 | locus YDR101C, strain arx1, stronger effect = lower value 1.01 | locus YDR137W, strain rgp1, stronger effect = lower value 0.988 | locus YDR150W, strain NUM1, stronger effect = lower value 0.992 | locus YDR159W, strain sac3, stronger effect = lower value 0.916 | locus YDR162C, strain NBP2, stronger effect = lower value 1.01 | locus YDR195W, strain ref2 0.941 | locus YDR297W, strain sur2, stronger effect = lower value 0.985 | locus YDR318W, strain mcm21, stronger effect = lower value 1.03 | locus YDR334W, strain swr1, stronger effect = lower value 0.917 | locus YDR335W, strain msn5, stronger effect = lower value 0.995 | locus YDR388W, stronger effect = lower value 1.02 | locus YDR392W, strain spt3, stronger effect = lower value 0.987 | locus YDR502C, strain sam2, stronger effect = lower value 1.01 | locus YEL003W, strain gim4, stronger effect = lower value 0.989 | locus YEL037C, strain rad23, stronger effect = lower value 0.985 | locus YEL061C, strain CIN8 (second series), stronger effect = lower value 0.971 | locus YEL061C, strain CIN8, stronger effect = lower value 1 | locus YER015W, strain faa2, stronger effect = lower value 0.992 | locus YER016W, strain bim1, stronger effect = lower value 0.975 | locus YER110C, stronger effect = lower value 1.02 | locus YER111C, strain swi4, stronger effect = lower value 0.971 | locus YER155C, strain BEM2 (second series), stronger effect = lower value 1.01 | locus YER155C, strain BEM2, stronger effect = lower value 1.01 | locus YER167W, strain BCK2, stronger effect = lower value 1.01 | locus YFR010W, strain ubp6, stronger effect = lower value 0.966 | locus YGL078C, strain dbp3, stronger effect = lower value 1.02 | locus YGL086W, strain mad1, stronger effect = lower value 0.998 | locus YGL167C, strain pmr1, stronger effect = lower value 0.981 | locus YGL173C, strain kem1, stronger effect = lower value 0.958 | locus YGL227W, strain vid30, stronger effect = lower value 0.951 | locus YGL240W, strain doc1, stronger effect = lower value 0.977 | locus YGL248W, strain PDE1, stronger effect = lower value 1.01 | locus YGL253W, strain hxk2, stronger effect = lower value 0.963 | locus YGR078C, strain PAC10, stronger effect = lower value 1.02 | locus YGR135W, strain pre9, stronger effect = lower value 1.02 | locus YGR229C, strain SMI1, stronger effect = lower value 0.987 | locus YGR252W, strain gcn5, stronger effect = lower value 0.997 | locus YHR013C, strain ard1, stronger effect = lower value 0.992 | locus YHR027C, strain rpn1, stronger effect = lower value 0.98 | locus YHR030C, strain SLT2, stronger effect = lower value 1 and 0.998 | locus YHR079C, strain IRE1 (second series), stronger effect = lower value 1.02 | locus YHR079C, strain IRE1, stronger effect = lower value 0.985 | locus YHR094C, strain hxt1, stronger effect = lower value 1.01 | locus YHR129C, strain ARP1, stronger effect = lower value 1.01 | locus YHR142W, strain chs7, stronger effect = lower value 0.963 | locus YHR200W, strain rpn10, stronger effect = lower value 1.02 | locus YIL066C, strain RNR3, stronger effect = lower value 1.01 | locus YIL073C, strain SPO22, stronger effect = lower value 1.06 | locus YIL125W, strain kgd1, stronger effect = lower value 1.01 | locus YIR030C, strain dcg1, stronger effect = lower value 1.02 | locus YJL092W, strain hpr5, stronger effect = lower value 0.986 | locus YJL095W, strain BCK1 (second series), stronger effect = lower value 0.975 | locus YJL095W, strain BCK1, stronger effect = lower value 1.02 and 0.995 | locus YJL115W, strain asf1, stronger effect = lower value 0.949 | locus YJL129C, strain trk1, stronger effect = lower value 0.968 | locus YJL134W, strain LCB3, stronger effect = lower value 1 | locus YJL154C, strain vps35, stronger effect = lower value 0.95 | locus YJL164C, strain tpk1, stronger effect = lower value 0.984 | locus YJL166W, strain qcr8, stronger effect = lower value 0.968 | locus YJL168C, strain set2, stronger effect = lower value 1.02 | locus YJL187C, strain SWE1 (second series), stronger effect = lower value 1.02 | locus YJL187C, strain SWE1, stronger effect = lower value 0.985 | locus YJR043C, strain POL32, stronger effect = lower value 1.03 | locus YJR066W, strain TOR1, stronger effect = lower value 0.945
